Broadly, the inhibition is the relative decrease from the control value, in per cent.

The nature of assay [1]: inhibitors of TNFa-induced NFkB p65 translocation, primary screen, imaging, HUVEC, MLSMR starter and 10KST1 sets (AID 438;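 active = inhibition above 20% together with a positive visual image hit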;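 also: compound added about 3h40 before a 20 min TNFalpha stimulation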;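 as to inhibition: signal is the nuclear over cytoplasmic p65 intensity ratio per well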). To be noted: HUVEC TNFa-induced p65 nuclear translocation; cell count: measured here: nuclei count (cytotoxicity indicator), at 2.08 µM; inhibition: at 2 µM, stronger effect = higher value, 0% TNFa-plus-vehicle, 100% no-TNFa wells.
Assay [2] is described as follows: reduction of polyQ htt aggregates in cells – imaging, exon1htt(103Q)mCFP cells, high-content imaging, primary screen (AID 483;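 active = visual image review flags a hit and inhibition of aggregation exceeds 20%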;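 also: compound exposure lasted 3 days before fixation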;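 as to nuclei count: percent of the per-plate median nuclei count of sample wells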). To be noted: exon1htt(103Q)mCFP cell line, aggregate imaging, at 2 µM; inhibition of aggregation: stronger effect = higher value; nuclei count: measured here: cell count, toxicity.
Assay [3] in a line: endothelial E-selectin expression blockers – imaging, HUVEC, immunofluorescence, MLSMR starter and 10KST1 sets, primary screen (AID 487;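 active = visually confirmed hit in the image check and inhibition above 20%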;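 as to inhibition: signal is fraction of cell area covered by stained E-selectin grains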;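 as to nuclei count: 100% = median nuclei count of all wells on the same plate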). To be noted: HUVEC TNFalpha-induced E-selectin immunofluorescence imaging, at 2 µM; inhibition: stronger effect = higher value; nuclei count: measured here: cell number, toxicity.
The target of assay [4] is Voltage-gated potassium channel subunit beta-2 (Rattus norvegicus) (UniProt P62483). In words: inhibitors of rat Kvbeta2 reductase activity – biochemical, NADPH fluorescence, primary screen (AID 622).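 Also: slope of raw intensity against log time taken from 70 to 1610 s.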 To be noted: recombinant KvBeta, 4-cyanobenzaldehyde reduction, at 10 µM, stronger effect = higher value.
Assay [5] shares this target. Nature of the assay: enhancers of rat Kvbeta2 NADPH turnover – biochemical, NADPH fluorescence, primary screen (AID 623;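 active = NADPH fluorescence slope more negative than the mean of all samples by about 3 SD, 99.7% confidence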;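 also: fluorescence intensity change per second fitted from 20 to 320 s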). To be noted: Recombinant KvBeta, NADPH fluorescence decrease slope, 10 min; at 10 µM; stronger effect = lower value.
Assay [6] addresses Alpha-2C adrenergic receptor (Homo sapiens) (UniProt P18825). Nature of the assay: compounds altering alpha2C-coupled GIRK flux – cell-based, HEK293 alpha2C/GIRK1/2, thallium flux, primary screen (AID 624;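 active = fluorescence slope after compound addition differing from the mean of all screened samples at 99.7% confidence, in either direction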;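 also: slope of fluorescence ratio to pre-addition baseline per second over 15 to 24 s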). To be noted: thallium flux BTC fluorescence, at 10 µM, actives lie on both sides.
A short description of assay [7]: blockers of RIG-like receptor reporter activation – cell-based, Sendai virus stimulus, luciferase, 10K MLSCN set, TLR/RLR signaling modifier project, primary screen (AID 602276;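 active = inhibition at or above 50% at 10 µM; inactive = inhibition below 50%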;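 also: firefly luciferase from ISG56 promoter only with Renilla not read in this screen; 0% = Sendai virus plus DMSO and 100% = medium plus DMSO without virus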). To be noted: HEK293 RL24 IRF3 luciferase reporter, at 10 µM, stronger effect = higher value. (A reporter such as luciferase makes a cellular process visible.)
Assay [8] in a line: TLR3 IRF3 reporter activation blockers – cell-based, poly I:C stimulus, luciferase, 10K MLSCN set, primary screen (AID 602277;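 active = inhibition of the reporter signal at or above 50%; inactive = inhibition below 50%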). To be noted: HEK293-TLR3 RL24 IRF3 luciferase reporter, at 10 µM, stronger effect = higher value.

Calls of active or inactive are those of the source.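 The calls were made as follows, unless noted: active = fluorescence slope higher than the sample average by over 3 SD (cut at about -0.22 in these data, passing the limit was not always enough); inactive = the rest.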

Sequence of Voltage-gated potassium channel subunit beta-2 (Rattus norvegicus) (P62483 whole entry, looked up): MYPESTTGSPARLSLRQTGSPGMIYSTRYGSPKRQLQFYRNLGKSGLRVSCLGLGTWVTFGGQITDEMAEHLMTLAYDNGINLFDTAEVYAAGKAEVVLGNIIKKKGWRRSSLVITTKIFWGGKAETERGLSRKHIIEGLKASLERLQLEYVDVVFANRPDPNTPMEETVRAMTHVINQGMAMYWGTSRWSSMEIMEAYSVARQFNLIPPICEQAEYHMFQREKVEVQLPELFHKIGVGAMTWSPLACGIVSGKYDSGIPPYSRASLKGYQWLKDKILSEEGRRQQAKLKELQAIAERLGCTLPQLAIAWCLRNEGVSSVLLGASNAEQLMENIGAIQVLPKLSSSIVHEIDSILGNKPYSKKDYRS
Sequence of Alpha-2C adrenergic receptor (Homo sapiens) (P18825 whole entry, looked up): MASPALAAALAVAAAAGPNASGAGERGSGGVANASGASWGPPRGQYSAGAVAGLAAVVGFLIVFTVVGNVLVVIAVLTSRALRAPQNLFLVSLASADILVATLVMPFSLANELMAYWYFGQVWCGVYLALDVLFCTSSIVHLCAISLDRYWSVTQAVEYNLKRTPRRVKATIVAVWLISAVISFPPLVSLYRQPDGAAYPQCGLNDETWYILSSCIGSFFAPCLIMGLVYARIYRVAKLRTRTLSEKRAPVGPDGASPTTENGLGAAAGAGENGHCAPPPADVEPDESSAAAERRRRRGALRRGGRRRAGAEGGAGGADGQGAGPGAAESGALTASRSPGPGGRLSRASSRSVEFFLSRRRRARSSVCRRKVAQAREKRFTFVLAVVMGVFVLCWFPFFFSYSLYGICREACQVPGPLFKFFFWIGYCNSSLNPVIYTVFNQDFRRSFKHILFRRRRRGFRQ

As to `Cc1oc(-c2ccccc2F)nc1CS(=O)(=O)CC(=O)NCc1ccco1`, the cell count in assay [1] stood at 753. Moreover, the inhibition was -1.1% (inactive) in assay [1], -29.4% (inactive) in assay [3], 0.0639% (inactive) in assay [7] and 22.5% (inactive) in assay [8]. The inhibition of aggregation in assay [2] was 4.5% (inactive). Moreover, the nuclei count in assay [2] amounted to 102%; in assay [3] it was 107%. In addition, in assay [4], the fluorescence slope was -0.539 (inactive). The NADPH fluorescence slope in assay [5] was -1.9e-05 (inactive). The slope in assay [6] is 0.00692 (inactive).

Take `O=C(c1c(F)cccc1F)N(Cc1ccccn1)C1CCCC1`: the cell count in assay [1] came out at 521. Further, the inhibition is -11.2% (inactive) in assay [1], 40.9% (inactive) in assay [3], -7.47% (inactive) in assay [7] and -6.01% (inactive) in assay [8]. For the same compound, in assay [2], the inhibition of aggregation is 24.2% (inactive). The nuclei count was determined as 110% in assay [2] and 87.3% in assay [3]. The fluorescence slope in assay [4] was -0.534 (inactive). In addition, the NADPH fluorescence slope in assay [5] is 2e-06 (inactive). Besides, in assay [6], the slope is 0.00412 (inactive).

For `FC(F)(F)c1cccc(N2CCN(Cc3cccnc3)CC2)c1`, the cell count in assay [1] came out at 447. Also, the inhibition in assay [1] was -3.8% (inactive); in assay [3], -57.5% (inactive); in assay [7], 17.4% (inactive); in assay [8], 12.1% (inactive). In addition, in assay [2], the inhibition of aggregation was -15.1% (inactive). Also, the nuclei count in assay [2] was found to be 109%; in assay [3], 127%. Further, the fluorescence slope in assay [4] is -0.505 (inactive). Besides, the NADPH fluorescence slope in assay [5] is -6.8e-05 (inactive). The slope in assay [6] was 0.00521 (inactive).

For `COc1ccc(S(=O)(=O)Nc2cc(C)on2)cc1OC`, the cell count in assay [1] turned out to be 455. The inhibition in assay [1] was 6.5% (inactive); in assay [3], -171% (inactive); in assay [7], 7.69% (inactive); in assay [8] it was 12.8% (inactive). Moreover, in assay [2], the inhibition of aggregation is -7.8% (inactive). For the same compound, the nuclei count in assay [2] amounted to 109%; in assay [3] it was 136%. Moreover, the fluorescence slope in assay [4] is -0.523 (inactive). Also, the NADPH fluorescence slope in assay [5] is 9.2e-06 (inactive). Further, the slope in assay [6] is 0.00556 (inactive).

As for `CC1(CC(=O)O)C(=O)N=C2C=CC=CN21` (centres undefined), in assay [1], the cell count was found to be 489. The inhibition was -10.7% (inactive) in assay [1], 12.8% (inactive) in assay [3], 19.8% (inactive) in assay [7] and 22.1% (inactive) in assay [8]. The inhibition of aggregation in assay [2] was 17.4% (inactive). The nuclei count in assay [2] is 77.5%; in assay [3], 97.8%. Further, in assay [4], the fluorescence slope was -0.318 (inactive). Also, the NADPH fluorescence slope in assay [5] was 2.3e-05 (inactive). For the same compound, the slope in assay [6] was 0.0089 (inactive).

`O=c1oc2ccccc2c(O)c1C=NCc1ccccn1`: the cell count in assay [1] worked out at 452. In addition, the inhibition in assay [1] was 7.6% (inactive); in assay [3] it was -63.5% (inactive); in assay [7], -8.1% (inactive); in assay [8], 22.7% (inactive). The inhibition of aggregation in assay [2] was 2.3% (inactive). Moreover, the nuclei count was found to be 98.7% in assay [2] and 95.8% in assay [3]. Further, the fluorescence slope in assay [4] was -0.509 (inactive). Besides, the NADPH fluorescence slope in assay [5] was -4.5e-05 (inactive). In addition, in assay [6], the slope is 0.00647 (inactive).

Take `CCOC(=O)CNC(=O)CSc1nc(N)cc(N)n1`: in assay [1], the cell count was 434. Moreover, the inhibition in assay [1] is 5.1% (inactive); in assay [3], -62.6% (inactive); in assay [7] it was 1.91% (inactive); in assay [8], 8.68% (inactive). Also, the inhibition of aggregation in assay [2] was -0.1% (inactive). Further, the nuclei count stood at 106% in assay [2] and 108% in assay [3]. For the same compound, the fluorescence slope in assay [4] was -0.385 (inactive). In addition, in assay [5], the NADPH fluorescence slope is 2.9e-05 (inactive). Further, in assay [6], the slope was 0.00537 (inactive).

In the case of `Cc1cccnc1-n1c(CCN2C(=O)c3ccccc3C2=O)nc2ccccc2c1=O`, in assay [1], the cell count came out at 359. Further, the inhibition in assay [1] was -5.4% (inactive); in assay [3] it was -12.9% (inactive); in assay [7], 2.74% (inactive); in assay [8], 2.5% (inactive). Moreover, in assay [2], the inhibition of aggregation was 12.7% (inactive). The nuclei count stood at 84.4% in assay [2] and 83.7% in assay [3]. In addition, the fluorescence slope in assay [4] was -0.327 (inactive). Also, in assay [5], the NADPH fluorescence slope is -7.6e-06 (inactive). For the same compound, in assay [6], the slope is 0.00629 (inactive).

On to `NCCCCCc1nnc(SC/C=C/c2ccccc2)o1`, for which the cell count in assay [1] came to 396. The inhibition was -9.8% (inactive) in assay [1], 20.9% (inactive) in assay [3], 14.3% (inactive) in assay [7] and 12.7% (inactive) in assay [8]. Moreover, in assay [2], the inhibition of aggregation was 3% (inactive). The figures for the nuclei count in assay [2] and in assay [3] were 69.1% and 94%, respectively. In addition, the fluorescence slope in assay [4] is -0.488 (inactive). For the same compound, in assay [5], the NADPH fluorescence slope is -4.2e-05 (inactive). In addition, the slope in assay [6] was 0.00602 (inactive).

These data come from PubChem BioAssay.
